For 93 compounds, max response and Potency results are on record in PubChem BioAssay AID651814 (National Center for Advancing Translational Sciences (NCATS), 2012).

The whole screen tested about 2,100 compounds, of which about 590 (28%) were called active. Inconclusive results (about 42%) are left out. Calls come from the whole dose curve; as a rule, active = well fitted inhibition curve with a large enough effect; inconclusive = small, poorly fitted or top-dose-only effect; inactive = flat fitted curve, though single readings scatter. This is one part of the list.
Potency is the fitted concentration of half-maximal effect.

DNA dC->dU-editing enzyme APOBEC-3F (Homo sapiens), sequence (Q8IUX4 whole entry, looked up): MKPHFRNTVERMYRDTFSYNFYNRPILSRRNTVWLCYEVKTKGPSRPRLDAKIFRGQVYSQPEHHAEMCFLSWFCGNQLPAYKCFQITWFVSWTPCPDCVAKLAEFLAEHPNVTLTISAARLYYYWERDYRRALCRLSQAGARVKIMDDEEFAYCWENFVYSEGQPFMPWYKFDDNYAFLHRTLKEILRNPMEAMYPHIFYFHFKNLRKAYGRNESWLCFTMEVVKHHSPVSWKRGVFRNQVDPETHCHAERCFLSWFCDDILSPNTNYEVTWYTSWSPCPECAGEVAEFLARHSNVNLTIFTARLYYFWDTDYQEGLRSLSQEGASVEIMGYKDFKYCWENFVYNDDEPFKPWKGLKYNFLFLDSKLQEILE

In the assay the target is DNA dC->dU-editing enzyme APOBEC-3F (Homo sapiens) (UniProt Q8IUX4). The assay can be described thus: qHTS for inhibitors of Vif-A3F interactions: Cherry picks.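 For max response: % of control where 0% means no effect; active compounds raise eYFP fluorescence by blocking Vif-driven A3F loss.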 Note: nearly all actives have a fitted effect of over 70% in size. As to conditions: HeLa A3F-eYFP + Vif (tagged APOBEC3F with the HIV-1 protein that degrades it), eYFP fluorescence, 24 h. The essentials:
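Read-out: yellow fluorescence (ex 488 nm, em 500-530 nm) by laser-scanning cytometer after 24 h compound exposure, several concentrations, at 37 deg C. Cells: HeLa line stably co-expressing Vif and C-terminally eYFP-tagged A3F; MG132 served as positive control.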
For the compound `COC(=O)[C@@]1(Cc2ccccc2)[C@@H]2C(=CC(=O)[C@H]2CC(=O)C(=O)N(C)C)CN1C(=O)c1ccccc1`, the max response is -26.2% (inactive).

On to `CS(=O)(=O)Nc1ccc(C2=NN(S(C)(=O)=O)C(c3ccc4c(c3)OCO4)C2)cc1` (stereo not drawn), for which the Potency is 17.7 µM (active).

As to `Cc1cc(NC(=O)Nc2nnc(N(C)Cc3ccccc3)s2)ccc1Br`, the max response is -0.38% (inactive). On to `Cc1cc(N2CCN(c3ccc([N+](=O)[O-])c4cccnc34)CC2)c2ccccc2n1`, for which the Potency is 10.3 µM (active). Turning to `CCCOc1ccc(NC(=O)CC2C(=O)N(c3ccc(OCC)cc3)C(=S)N2C2CC2)cc1` (stereo not drawn), the max response was -28% (inactive). Turning to `CC[n+]1ccc(/C=C2\Sc3ccccc3N2CCCS(=O)(=O)[O-])c2ccccc21`, the max response is -17.2% (inactive). In the case of `CN(C)c1ccc(/C=C/c2ccnc3c(Cl)cccc23)cc1`, the Potency is 4.11 µM (active). As for `Cc1c2ccccc2nc2c(F)c(NC(C)C)c(F)c(F)c12`, the Potency is 6.51 µM (active). On to `Cc1cc(C)cc(Oc2nc(C(F)(F)F)nc3ccccc23)c1`, for which the max response was -26.3% (inactive). As to `CN1C2=CC=CC=CC2=[N+](C)C12C([N+](=O)[O-])=CC(=[N+]([O-])[O-])C=C2[N+](=O)[O-]` (stereo not drawn), the max response was -0.344% (inactive). With `COc1cc(N(C)C)c(OC)cc1/C=C/c1ccnc2ccccc12`, the Potency is 20.6 µM (active). As to `COc1cccc(-c2ccc3c(N)c(C(=O)c4ccc(Cl)cc4)sc3n2)c1`, the Potency is 18.4 µM (active). As for `Cc1ccc(S(=O)(=O)N2CCN(C(=O)CSC(=S)N3CCCC3)CC2)c(C)c1`, the max response is 1.16% (inactive). Take `CCN(Cc1ccccc1)c1ccc(/C=C(\C#N)c2ccccn2)cc1`: the max response was -7.46% (inactive). In the case of `NC(=O)c1c(NC(=O)c2ccccc2)sc2c1CCN(Cc1ccccc1)C2`, the Potency was 14 µM (active). On to `COc1ccc(Cn2c(C)nc3c(c2=O)c2nc4ccccc4nc2n3Cc2ccco2)cc1`, for which the Potency is 14.6 µM (active). As to `CCC(=C/c1sc2ccc3ccccc3c2[n+]1C)/C=C1\Sc2ccc3ccccc3c2N1C`, the max response is -0.328% (inactive).

Take `CN(C)c1ccc(/C=C2\C(=N)N3N=C(CC(=O)N4CCCCC4)SC3=NC2=O)cc1`: the Potency is 16.4 µM (active). Take `Cc1cc(/C=C/c2ccnc3ccccc23)ccc1N`: the Potency was 14.6 µM (active). In the case of `O=c1[nH]c2cc(Br)cnc2nc1/C=C(\O)c1ccc(F)cc1`, the Potency is 13 µM (active).

As to `CCN(CC)c1ccc2c(c1)oc(=O)c1c(Cl)cc(=O)oc12`, the Potency is 20.6 µM (active).

As to `COc1cccc(N=C2NC(=O)/C(=C/c3cc([N+](=O)[O-])ccc3O)S2)c1`, the max response was -16.1% (inactive).

For `CN(C)c1ccc(/C=C(/C#N)C(=O)NCc2ccccc2)o1`, the Potency was 14.6 µM (active). As to `CN1/C(=C/C=C(C#N)C#N)C(C)(C)c2ccccc21`, the Potency is 18.4 µM (active).

`N#CCSc1ccccc1NC(=O)COC(=O)CCNC(=O)c1ccc([N+](=O)[O-])cc1`: the max response was -12% (inactive).

Take `COc1ccc(S(=O)(=O)N2CCN(C(=O)c3ccc([N+](=O)[O-])o3)CC2)cc1`: the max response is -3.97% (inactive). As for `CCOc1cc(Br)cc(/C=C2\SC(=Nc3ccccc3)NC2=O)c1O`, the max response was -27.7% (inactive). With `CCC(=O)Nc1nc2ccc(NC(=O)c3cc(OC)c(OC)c(OC)c3)cc2s1`, the max response is -4.22% (inactive). Take `CC(C)n1cc(/C=C/c2cc[n+](C)cc2)c2ccccc21`: the Potency was 1.4 µM (active). `COc1ccc2[nH]cc(/C=C/c3cc[n+](C)cc3)c2c1`: the Potency was 13 µM (active). Turning to `CCN1/C(=C/C=C2/SC(=Nc3cccc4ncccc34)N(C)C2=O)Sc2ccccc21`, the Potency is 16.4 µM (active).

Turning to `COc1ccc(NC(=O)CSc2nc3c(oc4ccccc43)c(=O)n2Cc2ccco2)cc1Cl`, the Potency was 14.6 µM (active).

Take `CC(=O)Nc1cccc(-c2ccnc3c2CC(C)(C(=O)NCc2cccs2)O3)c1` (stereo not drawn): the max response is -24.8% (inactive). For `COc1ccccc1-c1cc(C(=O)NN)[nH]n1`, the max response is 7.62% (inactive). On the same count and under the same terms, under `O=C1/C(=C/c2ccc(O)cc2)SC(=S)N1CC1CCCO1` (stereo not drawn) stands 5.6% (inactive). In the case of `CC1=CN2C(=N)/C(=C/c3ccc([N+](=O)[O-])o3)C(=O)N=C2S1`, the Potency was 14 µM (active). In the case of `Cc1cc(/C=C2\NC(=S)N(C)C2=O)ccc1N1CCCC1`, the Potency is 12.5 µM (active). For `CCOC1=C2CN(S(=O)(=O)c3ccc(C)cc3)[C@H](c3cccc4ccccc34)C[C@H]2C(C#N)(C#N)C(C#N)(C#N)C1`, the max response is -5.21% (inactive).

Take `O=C1CC(c2ccccc2)Cc2[nH]c(=O)c(-c3nc(-c4cccc(Cl)c4)cs3)cc21` (stereo not drawn): the Potency is 4.11 µM (active).

Take `O=C(O)c1cccc(-c2ccc(/C=N/Nc3ccc([N+](=O)[O-])cc3)o2)c1`: the Potency is 18.4 µM (active). For the compound `COC(=O)c1cnc(Nc2cc(C)ccc2OC)c2ccccc12`, the max response was -22% (inactive). `CCCCN(C(=O)c1ccc([N+](=O)[O-])s1)c1c(N)n(CCCC)c(=O)[nH]c1=O`: the max response was 3.55% (inactive). For the compound `Cc1ccc(N=C2NC(=O)/C(=C/c3cccn3C)S2)cc1`, the Potency is 9.94 µM (active). The same measure, in the same setting: under `CC(C)(C)NC(=S)N/N=C\c1ccc(-c2ccc([N+](=O)[O-])cc2)o1` stands 14.6 µM (active). Consider `O=C(Nc1ccc(N2CCOCC2)cc1)c1cccc2ccccc12`, for which the max response is -29.2% (inactive). As to `N#C/C(=C\c1ccc(-c2ccc(F)cc2F)o1)c1nc2ccccc2[nH]1`, the Potency is 20.6 µM (active). Consider `CSc1ccccc1NC(=O)COC(=O)/C=C/c1ccco1`, for which the max response is -23.1% (inactive).

As for `Cc1oc(C)c2c(=O)ccc3c(c12)OC(N)=C(C#N)C3c1ccc(F)cc1` (stereo not drawn), the max response was 1.74% (inactive). For `CCOc1ccccc1C1CC(c2cccs2)=NN1S(C)(=O)=O` (stereo not drawn), the max response is -22.3% (inactive).

Regarding `O=C(Cn1cnc2c(cnn2-c2ccc(F)cc2)c1=O)NCc1ccco1`, the max response is -25.6% (inactive). Take `Cc1ccc(-c2cc(C(=O)N/N=C/C(Br)=C/c3ccccc3)n[nH]2)o1`: the max response is -23.7% (inactive).

On to `CCc1ccc(-c2cc(C(F)(F)F)n3nc(C(=O)Nc4cnn(Cc5ccc(C)cc5)c4)cc3n2)s1`, for which the Potency is 14.6 µM (active). For the compound `CCN(CC)C(=O)c1sc2nc(-c3cccs3)cc(-c3ccc(Cl)cc3)c2c1N`, the Potency is 15.8 µM (active).

In the case of `CN(C)c1ccc(/C=C2\Oc3ccc(C#Cc4cccc(N)c4)cc3C2=O)cc1`, the Potency was 12.5 µM (active).

Turning to `O=C1[C@@H]2[C@@H](CN3CN(c4ccccc4)N=C(c4ccccc4)[C@@]23c2ccccc2)C(=O)N1c1ccccc1`, the max response was -0.723% (inactive). Turning to `COc1ccc(OC)c(/C=C/c2nc3ccccc3[nH]c2=O)c1`, the Potency was 18.4 µM (active). For `Cc1cccc(C)c1Nc1nc2ccccc2nc1NS(=O)(=O)c1ccccc1`, the max response is -12.4% (inactive). In the case of `Cc1ccc(S(=O)(=O)N2CCCCC2CCNC(=O)C(=O)NCc2ccco2)cc1` (stereo not drawn), the max response was -26.1% (inactive). On to `CCCCN1C(=O)c2cccc3cc(O)cc(c23)C1=O`, for which the max response was -4.14% (inactive). As to `Cc1[nH]c2ccccc2c1/C=C/c1ccc2ccccc2n1`, the Potency is 7.31 µM (active).

`NC(=O)C1CCN(c2nc3ccccc3nc2NS(=O)(=O)c2ccc(Br)cc2)CC1`: the max response is -0.959% (inactive). Regarding `Cc1ccc(C2=NN(C(=O)c3cccs3)C(c3ccccc3O)C2)cc1` (stereo not drawn), the max response is -0.929% (inactive).

Consider `CCN(CC)c1ccc2cc(-c3nc4sc5c(c4c(=O)[nH]3)CCC(C(C)(C)C)C5)c(=O)oc2c1` (stereo not drawn), for which the max response is 13.2% (inactive).

`COc1ccc(NC(=O)c2oc3ccc(S(=O)(=O)N4CCOCC4)cc3c2C)cc1`: the max response is -0.455% (inactive). With `CN(C)CCCNc1cc(N2CCN(C3CCCCC3)CC2)c2noc3c2c1C(=O)c1ccccc1-3`, the Potency was 9.2 µM (active).

As to `Cn1nnnc1SCCNCc1cc(Br)ccc1OCc1ccccc1Cl`, the max response is -14.7% (inactive). On to `COc1cc(C(=O)OCC(=O)Nc2ccc(N3CCOCC3)cc2)ccc1OCC(C)C`, for which the max response is 1.41% (inactive). For `CN(C)c1ccc(/C=C/c2ccncc2)cc1`, the max response was -29.1% (inactive).

As for `COc1ccc2cc(-c3nc(Cl)c4c5c(sc4n3)CC(C)CC5)c(=O)oc2c1` (stereo not drawn), the Potency is 5.8 µM (active). As for `CC12CC3CC(C)(C1)CC(C(=O)NC(=S)N1CCOCC1)(C3)C2`, the max response is 4.69% (inactive). As for `C/C(=N\Nc1nc(C)cc(-c2ccccc2)n1)c1ccc(F)cc1`, the max response was -6.16% (inactive). For `CCCN1C(=O)S/C(=C\c2ccc(N3CCOCC3)o2)C1=O`, the Potency is 2.8 µM (active). Regarding `CCOc1ncccc1C(=O)NCc1ccc(OC)cc1`, the max response was -24.5% (inactive).

With `CCCN1C=CC(=CC=C(C#N)C#N)C=C1`, the Potency is 15.8 µM (active). On to `Cc1ccc(C(=O)O)cc1Nc1nc2ccccc2n2nnnc12`, for which the max response is -4.15% (inactive). As to `COCCN(CCOC)Cc1c(O)ccc2c1O/C(=C\c1ccc(C)o1)C2=O`, the max response was -17.2% (inactive).

With `O=C(N/N=C/c1ccc([N+](=O)[O-])o1)c1cc2c(ccc3ccccc32)o1`, the Potency was 9.2 µM (active). For the compound `Cc1ccc2nccc(/C=C/c3ccc(N(C)C)cc3)c2c1`, the Potency is 5.8 µM (active). Regarding `Cc1ccc2oc(/N=C(\N)NC(=O)C(C)(C)C)nc2c1`, the max response was -3.74% (inactive). For the compound `COc1cc2nc(/C=C/c3ccc(N(C)C)cc3)sc2cc1SC`, the Potency was 20.6 µM (active). As to `Cc1ccc(NC(=O)c2ccc(NCCCN3CCC(C)CC3)c([N+](=O)[O-])c2)cc1F`, the max response was -24% (inactive).

Take `N#C/C=C/N1CCN(C(=O)c2ccco2)CC1`: the max response is 0.169% (inactive).

For the compound `C/C(=N\NC(=S)NCc1ccccc1)c1cccs1`, the max response is -3.71% (inactive). As to `CN(C)c1ccc(/C=C(\C#N)c2nc3ccccc3c(=O)[nH]2)cc1`, the Potency is 0.731 µM (active). As for `CN(C)c1ccc(/C=C/c2nc3ccccc3c(=O)n2CCO)cc1`, the Potency is 20.6 µM (active).

As for `CCCC1=[N+](CC(=O)c2ccc(Br)cc2)CCn2cccc21`, the max response is -4.77% (inactive). In the case of `CCN(CC)c1ccc(/C=C/c2cccc[n+]2C)c(OC)c1`, the Potency is 3.14 µM (active). For the compound `C/C(=N\NC(N)=S)C12CC3CC(CC(C3)C1)C2`, the max response is 3.49% (inactive). Take `O=C(Nc1ncc(Cc2ccc(SC(F)F)cc2)s1)c1ccccc1`: the max response was -6.02% (inactive).

On to `O=C(CCCCl)Oc1ccc2cc(-c3ccc4ccccc4n3)c(=O)oc2c1`, for which the max response was 3.21% (inactive). With `COc1ccccc1NC(=O)Cc1ccc(-c2ccccc2)cc1`, the max response is 3.04% (inactive).

As to `CS(=O)(=O)Nc1cccc(C2=NN(S(C)(=O)=O)C(c3ccc4c(c3)OCO4)C2)c1` (stereo not drawn), the max response was -28.5% (inactive).

Regarding `CCN(CC)c1ccc(/C=C(/C#N)c2nc3ccccc3[nH]2)c(OC(C)C)c1`, the Potency was 2.06 µM (active).
